This assay deals with frog Retinoid X Receptor beta (RXRb), gene 394278. Nature of the assay: ATG_frRXRb_EcoTox2: Attagene TRANS-FACTORIAL EcoTox-2 HepG2 Assay for frog Retinoid X Receptor beta (RXRb). The protocol: ATG_EcoTox2 is a cell-based, multiplexed assay created by modifying the existing Attagene TRANS-FACTORIAL system to include a panel of nuclear receptors from some or all the following species: human (Homo sapiens), african clawed frog (Xenopus laevis), rainbow trout (Oncorhynchus mykiss), japanese medaka (Oryzias latipes), and zebrafish (Danio rerio). The ECOTOX2-FACTORIAL format uses HepG2, a human liver cell line, with measurements taken at 24 hours after chemical dosing in a 24-well plate. ATG_frRXRb_EcoTox2 is one of 29 assay components calculated in the ATG_EcoTox2 assay. It is designed to make measurements of mRNA induction, a form of inducible reporter, as detected with fluorescence intensity signals by Reverse transcription polymerase chain reaction (RT-PCR) and Capillary electrophoresis technology.The assay endpoint ATG_frRXRb_EcoTox2 was analyzed in the positive analysis fitting direction relative to DMSO as the negative control and baseline of activity. Using a type of inducible reporter, measures of mRNA for gain-of-signal activity can be used to understand the reporter gene at the transcription factor-level as they relate to the gene RXRb. Furthermore, this assay endpoint can be referred to as a primary readout, because this assay has produced multiple assay endpoints where this one serves a reporter gene function. […]
Human liver HepG2 cells are transiently transfected with multiple reporter transcription units (MRTUs) in 6-well plates using FuGene 6 reagent (Roche; 3 ml FuGene/1 mg DNA). […] A major difference between the CIS and TRANS system is that in CIS activities of endogenous TFs are measured, whereas the TRANS assay evaluates changes in activities of exogenous, chimeric NR-Gal4 proteins. […] The fragments were purified using Qiaquick PCR columns (Qiagen), analyzed on an ABI 3130xL genetic analyzer (Applied Biosystems) with peak positions identified by using a set of X-rhodamine (ROX)-labeled MapMarker1000 molecular weight standards (BioVentures). […]

Records with an inconclusive call do not appear. The source made the active and inactive calls. Rule for the calls: active = hit-call score of the fitted dose curve at least 0.9, where 1 is the maximum; inconclusive = response in the unintended direction; inactive = score below 0.9.

For the compound `[Cl][Sn]([c]1ccccc1)([c]1ccccc1)[c]1ccccc1`, the concentration at half-maximal activity (AC50) was 0.0888 µM (active).
For `O=C(O)C(F)(F)C(F)(F)C(F)(F)C(F)(F)C(F)(F)C(F)(F)C(F)(F)F`, the concentration at half-maximal activity (AC50) is 30 µM (active).
As for `CCCCOCN(C(=O)CCl)c1c(CC)cccc1CC`, the figure is 38.5 µM (active).

What is called AC50 is the concentration giving half of the maximal activity seen.
